Measurements taken from PubChem BioAssay.

Each molecule was assayed on Human papillomavirus type 1a protein E7 (residues 44-93) (assay: HPV1a E7 fragment binders on microarrays, primary screen, biochemical, small-molecule microarray, residues 44-93, 635 nm fluorescence (AID 1108;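 note: E7 fragment applied at 1 µg/mL in TBST for 1 h at 4 C; score combines spot fluorescence with its signal to noise ratio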)). Conditions: small-molecule microarray binding, fluorescence 635 nm; higher = more signal.

Question: `[N-]=[N+]=Nc1ccccc1C[C@@]1(C(=O)N2CCOCC2)N=C(c2ccc(OCCCO)cc2)O[C@@H]1c1ccccc1` was tested. Which composite z-score did it give?
Answer: The composite z-score was 1.

Question: With `[N-]=[N+]=Nc1ccccc1C[C@]1(C(=O)O)COC(c2ccc(OCCCO)cc2)=N1` as the molecule, how does the composite z-score read?
Answer: The composite z-score was 0.118.

Question: With `COCCOC(=O)N1C(=O)[C@@]2(c3cc(C#CC4=CCCCC4)ccc31)[C@H](c1ccccc1OCCO)N1[C@H](c3ccccc3)[C@H](c3ccccc3)OC(=O)[C@H]1[C@@H]2C(=O)N1CCN(c2ncccn2)CC1` as the molecule, how does the composite z-score read?
Answer: The composite z-score was 1.28.

Question: For `O=C1O[C@@H](c2ccccc2)[C@@H](c2ccccc2)N2[C@@H](c3ccc(OCCO)cc3)[C@]3(C(=O)Nc4ccc(C#CC5=CCCCC5)cc43)[C@@H](C(=O)NC[C@H](O)c3ccccc3)[C@H]12`, which composite z-score is on record?
Answer: Its composite z-score is 0.97.

Question: For `[N-]=[N+]=Nc1ccccc1C[C@]1(C(=O)NCCN2CCOCC2)COC(c2ccc(OCCCO)cc2)=N1`, which composite z-score is on record?
Answer: Its composite z-score is 1.4.

Question: `O=C1OCCC=C[C@H]2OC34C=CCN(Cn5nnc6ccccc65)C(=O)[C@H]3N(CCCO)C(=O)[C@@H]4C12` (stereo not given in full) was tested. Which composite z-score did it give?
Answer: Its composite z-score is -0.69.

Question: `CC(C)[Si](C#C[Si](C(C)C)(C(C)C)C(C)C)(O[C@H](c1ccccc1)c1cn(Cc2ccccc2)nn1)C(C)C` was tested. Which composite z-score did it give?
Answer: Its composite z-score is 1.06.

Question: For `CC(C)N1C(=O)C[C@@](C(=O)O)(c2ccc([N+](=O)[O-])cc2)[C@H]1c1ccc(CO)cc1`, which composite z-score is on record?
Answer: The composite z-score was 0.48.

Question: With `C=CCC(OC(C)=O)[C@@H]1[C@@H](N(Cc2ccc(-c3ccccc3)cc2)C(=O)c2ccc(-c3ccccc3)cc2)c2cc(OCCCO)ccc2N1C(=O)c1ccc2ccccc2c1` (stereo not given in full) as the molecule, how does the composite z-score read?
Answer: The composite z-score was 0.508.

Question: How did the composite z-score turn out when `COc1ccc([Si](C)(C)[C@@H]2[C@@H](CCO)O[C@]3(C(=O)N(Cc4ccccc4)c4ccc(N5CCOC5=O)cc43)[C@H]2C)cc1` was run?
Answer: Its composite z-score is 1.35.

Question: With `[N-]=[N+]=Nc1ccccc1C[C@]1(C(=O)NCC(O)CO)COC(c2ccc(OCCCO)cc2)=N1` (stereo not given in full) as the molecule, how does the composite z-score read?
Answer: The composite z-score was 0.776.

Question: How did the composite z-score turn out when `CN(C)CCCCCCNC(=O)[C@@H]1C[C@@H]2C(=O)N3CCC[C@H]3C(=O)N2[C@@H]1c1cccc(OCCO)c1` was run?
Answer: Its composite z-score is 0.35.

Question: With `CCOC(=O)C[C@H]1[C@H](OC(=O)c2cc3ccccc3oc2=O)[C@@H](NC(=O)c2ccccc2)c2cc(OCCCO)ccc2N1C(=O)c1ccccc1` as the molecule, how does the composite z-score read?
Answer: The composite z-score was 0.119.

Question: How did the composite z-score turn out when `O=C1C2C=CC(C(O)c3cccc(O)c3)N(Nc3ccc([N+](=O)[O-])cc3)C2C(=O)N1c1ccccc1` (stereo not given) was run?
Answer: Its composite z-score is 0.939.

Question: With `C=CC[C@@]1(C(=O)NCCCOC)N=C(c2ccc(OCCCO)cc2)O[C@@H]1c1ccccc1` as the molecule, how does the composite z-score read?
Answer: The composite z-score was 1.06.

Question: With `CCCCC(=C=CC[C@H](O)c1ccc(OCCO)cc1)CCO` as the molecule, how does the composite z-score read?
Answer: Its composite z-score is 0.656.

Question: How did the composite z-score turn out when `C=C(C(=O)CC[C@H](OC(=O)c1ccccc1-c1ccccc1C(=O)O)c1cccc(OCCO)c1)C(C)C` was run?
Answer: Its composite z-score is -0.304.

Question: With `COC(=O)[C@]1(CCS(=O)(=O)c2ccccc2)N=C(c2ccc(OCCCO)cc2)O[C@@H]1c1ccccc1N=[N+]=[N-]` as the molecule, how does the composite z-score read?
Answer: The composite z-score was -0.0608.

Question: With `C=C(/C(=C/C[C@H](OC(=O)c1ccncc1)c1ccc(CO)o1)c1cnc2ccccc2c1)C(C)C` as the molecule, how does the composite z-score read?
Answer: The composite z-score was 1.38.

Question: `CC[C@@H]1C=C(C(=O)O)[C@H](c2ccc(C#N)cc2)N1S(=O)(=O)c1ccc(C)cc1` was tested. Which composite z-score did it give?
Answer: Its composite z-score is 0.458.

Question: `CCCCCCCCCCC(O)C1C=CC2C(=O)N(c3ccccc3)C(=O)C2N1Nc1ccc(C#N)cc1` (stereo not given) was tested. Which composite z-score did it give?
Answer: Its composite z-score is 1.38.

Question: How did the composite z-score turn out when `CC[C@@H]1C=C(C(=O)O)[C@H](c2ccccc2)N1S(=O)(=O)c1ccc(C)cc1` was run?
Answer: The composite z-score was 0.807.

Question: How did the composite z-score turn out when `O=C1O[C@H](c2ccccc2)[C@H](c2ccccc2)N2[C@H]1[C@@H](C(=O)O)[C@]1(C(=O)Nc3ccc(C#CCCO)cc31)[C@H]2c1ccccc1OCCO` was run?
Answer: The composite z-score was 1.24.

Question: For `O=C1C2C=CC(C(O)c3ccco3)N(Nc3ccccc3F)C2C(=O)N1c1ccccc1` (stereo not given), which composite z-score is on record?
Answer: The composite z-score was 0.761.

Question: Which composite z-score does the source give for `COc1ccc([Si](C)(C)[C@@H]2[C@@H](CCO)O[C@]3(C(=O)N(Cc4cccc(NC(=O)[C@H](C)O)c4)c4ccccc43)[C@H]2C)cc1` here?
Answer: The composite z-score was 1.36.

Question: With `CC(C)N1C(=O)C[C@@](C(=O)NC2CC2)(c2ccc([N+](=O)[O-])cc2)[C@H]1c1ccc(CO)cc1` as the molecule, how does the composite z-score read?
Answer: Its composite z-score is 1.3.

Question: Which composite z-score does the source give for `Oc1ccc2cc[n+](Cc3cc4c(cc3Br)OCO4)cc2c1` here?
Answer: The composite z-score was -1.22.

Question: How did the composite z-score turn out when `CCOC(=O)C[C@H]1[C@H](OC(=O)c2ccc(-c3ccccc3)cc2)[C@@H](NC(=O)CC(C)C)c2cc(OCCCO)ccc2N1C(=O)c1ccc2ccccc2n1` was run?
Answer: Its composite z-score is 0.903.

Question: With `CCCCC(CC)C(O)C1C=CC2C(=O)N(c3ccccc3)C(=O)C2N1Nc1ccccc1F` (stereo not given) as the molecule, how does the composite z-score read?
Answer: The composite z-score was 1.41.

Question: Which composite z-score does the source give for `CCOC(=O)C[C@H]1[C@H](OC(=O)c2ccccc2-c2ccccc2)[C@@H](NC(=O)c2ccc3ccccc3n2)c2cc(OCCCO)ccc2N1C(=O)Cc1ccc(OC)cc1` here?
Answer: Its composite z-score is 0.345.

Question: `COCCCNC(=O)[C@@]1(CCC(=O)OC(C)(C)C)N=C(c2ccc(OCCCO)cc2)O[C@H]1c1ccccc1N=[N+]=[N-]` was tested. Which composite z-score did it give?
Answer: Its composite z-score is 0.515.

Question: For `OCCCC1=CC(c2ccc(CN3CCCC3)cc2)N(Cc2cc3c(cc2Br)OCO3)CC1` (stereo not given), which composite z-score is on record?
Answer: Its composite z-score is -0.377.

Question: Which composite z-score does the source give for `CCOC(=O)C[C@H]1[C@H](OC(=O)Cc2ccc3c(c2)OCO3)[C@@H](NC(=O)C2CCCCC2)c2cc(OCCCO)ccc2N1C(=O)c1ccccc1` here?
Answer: Its composite z-score is 0.232.

Question: For `COCC(=C=CC[C@H](O)c1ccccc1OCCO)C[C@H](O)c1ccccn1`, which composite z-score is on record?
Answer: The composite z-score was -0.0881.

Question: How did the composite z-score turn out when `[N-]=[N+]=NCc1ccccc1[C@@H]1OC(c2ccc(OCCCO)cc2)=N[C@]1(CCS(=O)(=O)c1ccccc1)C(=O)O` was run?
Answer: The composite z-score was 1.31.
